# According to paper PMC7862700, “An all-to-all approach to the identification of sequence-specific readers for epigenetic DNA modifications on cytosine”:
# Columns and labels:
# Experiment in all cases: DAPPL (digital affinity profiling via proximity ligation, sequencing); 10 mM Tris-HCl pH 7.5, 50 mM NaCl, 1 mM DTT, 4% glycerol, room temperature, 30 min; GST-TFs on glutathione beads, 16-mer random dsDNA library, 0.1% formaldehyde crosslink after washing; high values mean tight binding
# FLI1 = biological target: T1, FLI1 (Homo sapiens, UniProt Q01543 1-452); settings: protein: recombinant; tags: N-terminal GST; dsDNA, one strand shown
# T1 sequence: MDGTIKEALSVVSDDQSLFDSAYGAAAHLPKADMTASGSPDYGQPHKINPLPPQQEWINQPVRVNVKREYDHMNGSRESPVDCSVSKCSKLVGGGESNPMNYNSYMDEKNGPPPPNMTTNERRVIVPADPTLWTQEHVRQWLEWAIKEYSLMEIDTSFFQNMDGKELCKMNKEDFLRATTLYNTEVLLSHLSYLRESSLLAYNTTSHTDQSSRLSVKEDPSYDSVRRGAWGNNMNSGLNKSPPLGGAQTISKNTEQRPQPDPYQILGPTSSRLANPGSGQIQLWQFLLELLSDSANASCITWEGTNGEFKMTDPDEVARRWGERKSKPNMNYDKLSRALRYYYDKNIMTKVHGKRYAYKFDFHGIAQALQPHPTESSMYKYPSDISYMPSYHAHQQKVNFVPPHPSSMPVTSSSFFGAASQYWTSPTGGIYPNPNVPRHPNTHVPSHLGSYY
# In short: (§1)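 Pools of DNA-barcoded human transcription factors, expressed in yeast as GST fusions on glutathione beads and combined with a tag-only sample, were incubated with 200 nmole of a 16-mer random double-stranded DNA library. Incubation took 30 min at room temperature in Tris/NaCl/DTT/glycerol buffer and was followed by washing, 0.1% formaldehyde crosslinking, proximity ligation (BsaI/T4 ligase, 1 h, 37 °C), PCR amplification and sequencing on an Illumina NextSeq500. Binding signal is the ratio of a hexamer's read frequency for a factor to its frequency for the tag-only sample.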
# ELK1 = biological target: T2, ELK1 (Homo sapiens, UniProt P19419 1-428); settings: protein: recombinant; tags: N-terminal GST; dsDNA, one strand shown
# T2 sequence: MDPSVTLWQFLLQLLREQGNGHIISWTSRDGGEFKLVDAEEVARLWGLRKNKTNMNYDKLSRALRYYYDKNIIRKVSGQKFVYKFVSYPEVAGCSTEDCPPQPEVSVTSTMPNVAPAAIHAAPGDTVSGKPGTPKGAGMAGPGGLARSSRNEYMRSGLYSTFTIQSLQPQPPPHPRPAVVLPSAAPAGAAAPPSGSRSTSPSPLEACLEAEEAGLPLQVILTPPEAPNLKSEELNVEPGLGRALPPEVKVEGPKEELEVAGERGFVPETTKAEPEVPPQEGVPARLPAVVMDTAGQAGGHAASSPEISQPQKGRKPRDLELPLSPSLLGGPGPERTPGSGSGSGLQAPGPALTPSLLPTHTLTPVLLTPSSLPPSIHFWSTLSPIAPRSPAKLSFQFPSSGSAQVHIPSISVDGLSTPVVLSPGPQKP
# In short: as §1
# GABPA = biological target: T3, GABPA (Homo sapiens, UniProt Q06546 1-454); settings: protein: recombinant; tags: N-terminal GST; dsDNA, one strand shown
# T3 sequence: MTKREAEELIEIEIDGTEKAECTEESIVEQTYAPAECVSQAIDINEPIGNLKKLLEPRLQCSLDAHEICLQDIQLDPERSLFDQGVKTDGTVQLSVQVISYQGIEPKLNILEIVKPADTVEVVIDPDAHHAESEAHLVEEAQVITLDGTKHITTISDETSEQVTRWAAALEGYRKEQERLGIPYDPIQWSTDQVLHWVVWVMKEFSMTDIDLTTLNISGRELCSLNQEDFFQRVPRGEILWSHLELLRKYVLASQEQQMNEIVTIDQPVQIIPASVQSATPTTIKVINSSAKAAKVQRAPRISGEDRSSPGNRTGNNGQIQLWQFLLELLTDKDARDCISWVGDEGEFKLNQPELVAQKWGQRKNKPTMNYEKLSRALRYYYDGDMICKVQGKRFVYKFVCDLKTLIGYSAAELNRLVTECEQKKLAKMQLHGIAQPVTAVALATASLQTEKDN
# In short: as §1
# ERG = biological target: T4, ERG (Homo sapiens, UniProt P11308 1-479); settings: protein: recombinant; tags: N-terminal GST; dsDNA, one strand shown
# T4 sequence: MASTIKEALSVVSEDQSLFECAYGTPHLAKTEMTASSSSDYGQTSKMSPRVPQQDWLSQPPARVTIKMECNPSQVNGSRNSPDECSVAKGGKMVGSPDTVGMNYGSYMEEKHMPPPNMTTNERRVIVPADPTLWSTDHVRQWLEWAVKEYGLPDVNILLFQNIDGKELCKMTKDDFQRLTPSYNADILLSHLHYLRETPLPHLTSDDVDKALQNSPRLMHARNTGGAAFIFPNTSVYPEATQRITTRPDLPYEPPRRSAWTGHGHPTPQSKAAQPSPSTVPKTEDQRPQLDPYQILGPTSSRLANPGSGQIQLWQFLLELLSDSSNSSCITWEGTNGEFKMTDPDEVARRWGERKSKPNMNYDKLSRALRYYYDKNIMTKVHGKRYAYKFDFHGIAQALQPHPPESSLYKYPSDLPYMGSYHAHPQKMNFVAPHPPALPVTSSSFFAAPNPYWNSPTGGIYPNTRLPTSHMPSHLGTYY
# In short: as §1
# ELF1 = ELF1 (Homo sapiens, UniProt P32519 1-619); settings: protein: recombinant; tags: N-terminal GST; dsDNA, one strand shown
# Sequence of ELF1 (P32519 whole entry): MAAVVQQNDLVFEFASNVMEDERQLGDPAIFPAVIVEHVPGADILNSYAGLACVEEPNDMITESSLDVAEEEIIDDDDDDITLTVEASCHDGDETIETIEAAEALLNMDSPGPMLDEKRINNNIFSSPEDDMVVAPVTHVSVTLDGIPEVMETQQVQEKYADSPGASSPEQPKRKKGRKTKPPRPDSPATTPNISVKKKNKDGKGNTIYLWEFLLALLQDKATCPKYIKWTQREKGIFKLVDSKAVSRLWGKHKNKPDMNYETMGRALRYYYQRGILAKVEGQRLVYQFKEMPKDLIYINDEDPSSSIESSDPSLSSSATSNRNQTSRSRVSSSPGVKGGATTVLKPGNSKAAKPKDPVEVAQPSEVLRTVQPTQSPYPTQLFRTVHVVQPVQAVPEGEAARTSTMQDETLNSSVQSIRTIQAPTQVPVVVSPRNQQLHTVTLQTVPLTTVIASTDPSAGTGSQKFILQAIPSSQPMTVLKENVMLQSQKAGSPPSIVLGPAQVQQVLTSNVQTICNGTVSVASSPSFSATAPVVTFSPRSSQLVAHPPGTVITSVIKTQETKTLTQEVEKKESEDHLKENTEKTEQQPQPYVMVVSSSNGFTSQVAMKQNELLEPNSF
# In short: as §1
# EHF = biological target: T5, EHF (Homo sapiens, UniProt Q9NZC4 1-300); settings: protein: recombinant; tags: N-terminal GST; dsDNA, one strand shown
# T5 sequence: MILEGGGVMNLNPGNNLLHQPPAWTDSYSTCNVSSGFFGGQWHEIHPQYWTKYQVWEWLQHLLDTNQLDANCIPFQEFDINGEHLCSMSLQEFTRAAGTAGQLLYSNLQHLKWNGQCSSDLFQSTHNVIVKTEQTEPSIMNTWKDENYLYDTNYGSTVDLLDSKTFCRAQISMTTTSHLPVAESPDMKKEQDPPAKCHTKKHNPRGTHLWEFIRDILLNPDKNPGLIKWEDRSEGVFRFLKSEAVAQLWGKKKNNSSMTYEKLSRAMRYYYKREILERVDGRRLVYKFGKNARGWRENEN
# In short: as §1
# SPI1 = SPI1 (Homo sapiens, UniProt P17947 1-270); settings: protein: recombinant; tags: N-terminal GST; dsDNA, one strand shown
# In short: as §1
# SPIB = SPIB (Homo sapiens, UniProt Q01892 1-262); settings: protein: recombinant; tags: N-terminal GST; dsDNA, one strand shown
# Sequence of SPIB (Q01892 whole entry): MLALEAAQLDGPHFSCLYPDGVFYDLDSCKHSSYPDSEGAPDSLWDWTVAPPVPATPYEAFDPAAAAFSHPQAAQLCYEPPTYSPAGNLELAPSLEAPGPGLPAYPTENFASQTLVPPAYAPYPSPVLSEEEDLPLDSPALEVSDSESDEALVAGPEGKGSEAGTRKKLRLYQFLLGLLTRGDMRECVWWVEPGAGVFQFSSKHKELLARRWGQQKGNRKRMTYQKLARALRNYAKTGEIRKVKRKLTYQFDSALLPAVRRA
# In short: as §1
# ELK3 = biological target: T6, ELK3 (Homo sapiens, UniProt P41970 1-407); settings: protein: recombinant; tags: N-terminal GST; dsDNA, one strand shown
# T6 sequence: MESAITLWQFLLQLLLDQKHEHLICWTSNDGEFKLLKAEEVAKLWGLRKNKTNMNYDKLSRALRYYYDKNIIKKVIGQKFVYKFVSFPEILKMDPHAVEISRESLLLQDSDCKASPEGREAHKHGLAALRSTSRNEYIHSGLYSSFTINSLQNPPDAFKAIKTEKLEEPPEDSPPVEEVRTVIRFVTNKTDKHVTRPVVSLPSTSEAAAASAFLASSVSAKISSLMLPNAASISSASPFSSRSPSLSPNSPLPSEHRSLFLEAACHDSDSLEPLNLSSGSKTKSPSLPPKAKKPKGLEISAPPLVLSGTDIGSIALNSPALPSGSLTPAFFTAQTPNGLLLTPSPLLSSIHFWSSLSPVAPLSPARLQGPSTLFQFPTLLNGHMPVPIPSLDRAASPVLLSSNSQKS
# In short: as §1
# FEV = biological target: T7, FEV (Homo sapiens, UniProt Q99581 1-238); settings: protein: recombinant; tags: N-terminal GST; dsDNA, one strand shown
# T7 sequence: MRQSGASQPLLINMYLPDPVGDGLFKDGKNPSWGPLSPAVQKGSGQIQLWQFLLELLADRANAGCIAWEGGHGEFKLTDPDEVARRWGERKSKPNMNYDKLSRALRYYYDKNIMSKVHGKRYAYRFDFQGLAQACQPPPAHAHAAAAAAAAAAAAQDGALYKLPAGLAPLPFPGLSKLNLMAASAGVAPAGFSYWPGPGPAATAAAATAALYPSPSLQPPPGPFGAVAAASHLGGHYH
# In short: as §1
# ETV5 = ETV5 (Homo sapiens, UniProt P41161 1-510); settings: protein: recombinant; tags: N-terminal GST; dsDNA, one strand shown
# Sequence of ETV5 (P41161 whole entry): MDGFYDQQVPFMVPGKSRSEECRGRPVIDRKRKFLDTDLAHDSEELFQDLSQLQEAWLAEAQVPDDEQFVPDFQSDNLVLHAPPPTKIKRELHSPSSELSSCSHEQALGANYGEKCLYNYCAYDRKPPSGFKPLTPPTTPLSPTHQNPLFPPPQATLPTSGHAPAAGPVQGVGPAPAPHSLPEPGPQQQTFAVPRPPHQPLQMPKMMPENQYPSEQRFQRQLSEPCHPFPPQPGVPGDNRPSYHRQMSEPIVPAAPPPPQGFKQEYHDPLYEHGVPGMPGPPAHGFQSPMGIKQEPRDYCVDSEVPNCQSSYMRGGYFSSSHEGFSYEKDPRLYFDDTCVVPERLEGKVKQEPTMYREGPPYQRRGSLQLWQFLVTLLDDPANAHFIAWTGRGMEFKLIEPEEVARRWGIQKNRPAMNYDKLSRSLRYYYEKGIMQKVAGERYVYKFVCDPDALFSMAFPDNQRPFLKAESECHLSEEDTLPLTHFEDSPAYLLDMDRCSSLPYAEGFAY
# In short: as §1
# HSF1 = HSF1 (Homo sapiens, UniProt Q00613 1-529); settings: protein: recombinant; tags: N-terminal GST; chain copies: 3; dsDNA, one strand shown
# Sequence of HSF1 (Q00613 whole entry): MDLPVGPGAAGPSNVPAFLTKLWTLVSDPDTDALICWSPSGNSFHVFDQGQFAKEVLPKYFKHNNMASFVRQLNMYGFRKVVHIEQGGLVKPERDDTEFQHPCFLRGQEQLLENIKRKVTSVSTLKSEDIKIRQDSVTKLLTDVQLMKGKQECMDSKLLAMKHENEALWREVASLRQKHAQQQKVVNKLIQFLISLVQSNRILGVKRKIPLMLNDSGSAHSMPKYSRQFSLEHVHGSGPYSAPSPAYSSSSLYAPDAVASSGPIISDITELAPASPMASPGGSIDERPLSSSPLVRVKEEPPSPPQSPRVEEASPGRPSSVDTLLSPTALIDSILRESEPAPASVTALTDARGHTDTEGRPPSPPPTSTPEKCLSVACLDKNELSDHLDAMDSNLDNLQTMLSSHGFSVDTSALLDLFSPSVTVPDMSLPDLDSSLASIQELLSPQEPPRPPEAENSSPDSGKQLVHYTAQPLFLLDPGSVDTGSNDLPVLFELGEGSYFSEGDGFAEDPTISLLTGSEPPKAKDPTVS
# In short: as §1
# SPIC = biological target: T8, SPIC (Homo sapiens, UniProt Q8N5J4 1-248); settings: protein: recombinant; tags: N-terminal GST; dsDNA, one strand shown
# T8 sequence: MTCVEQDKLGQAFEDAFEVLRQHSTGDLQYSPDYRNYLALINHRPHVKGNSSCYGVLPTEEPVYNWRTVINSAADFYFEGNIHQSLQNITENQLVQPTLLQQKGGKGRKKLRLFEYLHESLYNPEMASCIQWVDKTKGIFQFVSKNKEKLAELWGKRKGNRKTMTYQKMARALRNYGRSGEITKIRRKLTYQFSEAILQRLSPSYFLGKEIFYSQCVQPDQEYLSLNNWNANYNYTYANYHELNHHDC
# In short: as §1
# ELF4 = ELF4 (Homo sapiens, UniProt Q99607 1-663); settings: protein: recombinant; tags: N-terminal GST; dsDNA, one strand shown
# Sequence of ELF4 (Q99607 whole entry): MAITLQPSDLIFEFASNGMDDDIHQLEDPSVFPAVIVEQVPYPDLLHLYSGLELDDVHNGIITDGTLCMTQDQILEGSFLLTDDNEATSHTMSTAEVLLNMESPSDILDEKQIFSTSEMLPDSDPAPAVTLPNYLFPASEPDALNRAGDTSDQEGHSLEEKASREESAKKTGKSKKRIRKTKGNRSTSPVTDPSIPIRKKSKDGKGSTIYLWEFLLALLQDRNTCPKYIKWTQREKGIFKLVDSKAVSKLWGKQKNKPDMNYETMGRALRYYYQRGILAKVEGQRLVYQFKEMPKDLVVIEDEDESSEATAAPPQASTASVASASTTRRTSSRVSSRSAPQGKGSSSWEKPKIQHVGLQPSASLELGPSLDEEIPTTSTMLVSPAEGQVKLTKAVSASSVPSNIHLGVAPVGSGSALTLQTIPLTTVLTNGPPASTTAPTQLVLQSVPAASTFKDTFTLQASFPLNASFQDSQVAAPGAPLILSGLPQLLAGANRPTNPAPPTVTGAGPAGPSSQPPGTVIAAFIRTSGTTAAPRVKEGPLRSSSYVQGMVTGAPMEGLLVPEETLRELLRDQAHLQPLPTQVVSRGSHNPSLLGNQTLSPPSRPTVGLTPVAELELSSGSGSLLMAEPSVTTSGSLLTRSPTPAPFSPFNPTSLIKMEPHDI
# In short: as §1
# ELK4 = biological target: T9, ELK4 (Homo sapiens, UniProt P28324-2 1-405); settings: protein: recombinant; tags: N-terminal GST; dsDNA, one strand shown
# T9 sequence: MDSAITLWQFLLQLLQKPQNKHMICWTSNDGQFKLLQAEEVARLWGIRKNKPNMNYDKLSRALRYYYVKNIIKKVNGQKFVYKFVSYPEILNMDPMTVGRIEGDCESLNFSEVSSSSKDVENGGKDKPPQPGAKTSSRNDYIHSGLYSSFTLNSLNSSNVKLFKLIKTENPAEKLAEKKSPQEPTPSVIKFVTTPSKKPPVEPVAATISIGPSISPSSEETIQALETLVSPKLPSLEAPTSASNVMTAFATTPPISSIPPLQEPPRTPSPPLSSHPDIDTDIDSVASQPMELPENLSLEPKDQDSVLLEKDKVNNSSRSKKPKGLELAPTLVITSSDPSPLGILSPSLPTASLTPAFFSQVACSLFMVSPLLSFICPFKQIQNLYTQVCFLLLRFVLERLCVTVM
# In short: as §1
# ETV2 = biological target: T10, ETV2 (Homo sapiens, UniProt O00321 1-342); settings: protein: recombinant; tags: N-terminal GST; dsDNA, one strand shown
# T10 sequence: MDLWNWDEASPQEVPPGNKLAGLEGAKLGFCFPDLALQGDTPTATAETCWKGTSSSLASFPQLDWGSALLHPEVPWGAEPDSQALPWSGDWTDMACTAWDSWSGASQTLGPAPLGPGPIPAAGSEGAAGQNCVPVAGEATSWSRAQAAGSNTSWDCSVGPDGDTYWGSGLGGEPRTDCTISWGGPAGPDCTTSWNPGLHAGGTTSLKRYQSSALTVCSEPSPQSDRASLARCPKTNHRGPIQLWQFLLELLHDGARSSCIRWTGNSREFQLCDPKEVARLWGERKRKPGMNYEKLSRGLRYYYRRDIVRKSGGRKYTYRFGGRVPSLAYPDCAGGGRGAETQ
# In short: as §1
# ELF3 = biological target: T11, ELF3 (Homo sapiens, UniProt P78545 1-371); settings: protein: recombinant; tags: N-terminal GST; dsDNA, one strand shown
# T11 sequence: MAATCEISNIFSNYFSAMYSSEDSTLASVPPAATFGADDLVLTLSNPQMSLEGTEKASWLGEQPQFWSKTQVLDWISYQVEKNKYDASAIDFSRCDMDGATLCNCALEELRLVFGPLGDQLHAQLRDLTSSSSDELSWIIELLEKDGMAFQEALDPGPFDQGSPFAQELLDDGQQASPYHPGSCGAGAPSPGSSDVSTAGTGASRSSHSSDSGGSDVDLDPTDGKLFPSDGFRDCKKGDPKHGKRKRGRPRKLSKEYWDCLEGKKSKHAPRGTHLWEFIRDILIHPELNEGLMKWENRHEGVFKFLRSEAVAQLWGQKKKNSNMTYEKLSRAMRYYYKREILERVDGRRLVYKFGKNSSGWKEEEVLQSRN
# In short: as §1
# CRX = CRX (Homo sapiens, UniProt O43186 1-299); settings: protein: recombinant; tags: N-terminal GST; dsDNA, one strand shown
# Sequence of CRX (O43186 whole entry): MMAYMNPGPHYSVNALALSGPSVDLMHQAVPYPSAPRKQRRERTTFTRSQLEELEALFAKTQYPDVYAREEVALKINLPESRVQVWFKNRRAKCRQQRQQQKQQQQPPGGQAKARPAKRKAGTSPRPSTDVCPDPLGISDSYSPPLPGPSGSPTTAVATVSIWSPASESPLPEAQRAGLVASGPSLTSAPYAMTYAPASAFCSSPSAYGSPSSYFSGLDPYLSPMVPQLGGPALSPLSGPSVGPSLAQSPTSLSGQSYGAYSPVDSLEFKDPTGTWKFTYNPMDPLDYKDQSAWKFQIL
# In short: as §1
# ETV1 = ETV1 (Homo sapiens, UniProt P50549 1-477); settings: protein: recombinant; tags: N-terminal GST; dsDNA, one strand shown
# Sequence of ETV1 (P50549 whole entry): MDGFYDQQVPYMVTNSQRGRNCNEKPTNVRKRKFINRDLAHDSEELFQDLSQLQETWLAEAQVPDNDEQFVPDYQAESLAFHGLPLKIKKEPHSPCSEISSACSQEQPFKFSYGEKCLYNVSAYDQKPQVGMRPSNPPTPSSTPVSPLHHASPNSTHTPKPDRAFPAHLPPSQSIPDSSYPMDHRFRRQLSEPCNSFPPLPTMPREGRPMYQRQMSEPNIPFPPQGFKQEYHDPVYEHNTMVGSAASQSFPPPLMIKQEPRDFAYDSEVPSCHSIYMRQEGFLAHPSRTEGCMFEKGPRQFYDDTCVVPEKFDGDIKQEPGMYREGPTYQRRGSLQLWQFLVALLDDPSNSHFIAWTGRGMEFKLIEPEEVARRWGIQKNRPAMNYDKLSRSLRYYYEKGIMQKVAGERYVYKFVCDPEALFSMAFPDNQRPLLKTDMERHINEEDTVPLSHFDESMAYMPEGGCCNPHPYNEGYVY
# In short: as §1
sequence,measurement,setting,value
CCTTTT,binding signal,FLI1,"1.49 fold enrichment (6-mer frequency, TF over GST control)"
same,binding signal,ELK1,"1.46 fold enrichment (6-mer frequency, TF over GST control)"
same,binding signal,GABPA,"1.46 fold enrichment (6-mer frequency, TF over GST control)"
same,binding signal,ERG,"1.56 fold enrichment (6-mer frequency, TF over GST control)"
same,binding signal,ELF1,"1.52 fold enrichment (6-mer frequency, TF over GST control)"
same,binding signal,EHF,"1.49 fold enrichment (6-mer frequency, TF over GST control)"
same,binding signal,SPI1,"2.05 fold enrichment (6-mer frequency, TF over GST control)"
same,binding signal,SPIB,"1.67 fold enrichment (6-mer frequency, TF over GST control)"
same,binding signal,ELK3,"1.64 fold enrichment (6-mer frequency, TF over GST control)"
same,binding signal,FEV,"1.68 fold enrichment (6-mer frequency, TF over GST control)"
same,binding signal,ETV5,"1.56 fold enrichment (6-mer frequency, TF over GST control)"
same,binding signal,HSF1,"1.37 fold enrichment (6-mer frequency, TF over GST control)"
same,binding signal,SPIC,"1.83 fold enrichment (6-mer frequency, TF over GST control)"
same,binding signal,ELF4,"1.64 fold enrichment (6-mer frequency, TF over GST control)"
same,binding signal,ELK4,"1.58 fold enrichment (6-mer frequency, TF over GST control)"
same,binding signal,ETV2,"1.38 fold enrichment (6-mer frequency, TF over GST control)"
same,binding signal,ELF3,"1.68 fold enrichment (6-mer frequency, TF over GST control)"
same,binding signal,CRX,"1.36 fold enrichment (6-mer frequency, TF over GST control)"
same,binding signal,ETV1,"1.6 fold enrichment (6-mer frequency, TF over GST control)"
